High-throughput results from PubChem BioAssay.
tim23-1 inh: tim23-1 yeast growth inhibition | AID 463212 | 1.3% of 330,000 active | S. cerevisiae tim23-1 growth, BacTiter-Glo luminescence, 24 h | inhibition, % at 20 µM;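 active = growth inhibition of the mutant yeast at or above 50%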;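 note: temperature-sensitive mutant grown at 25 °C; plate controls were DMSO-treated mutant yeast for no effect and medium wells lacking yeast for full effect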
TIM10 inh: TIM10 yeast growth inhibition. S. cerevisiae TIM10 strain growth, BacTiter-Glo luminescence, 24 h. inhibition, % at 10 µM. 1.4% of 330,000 active. AID 463195;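 active = inhibition of 40% or more at the single tested concentration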;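 note: wild-type TIM10 isogenic control strain grown at permissive 25 °C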
tim10-1 inh: growth inhibitors of tim10-1 mutant yeast | AID 463190 | inhibition, % at 20 µM | S. cerevisiae tim10-1 ts strain growth, BacTiter-Glo, 24 h | 2.2% of 330,000 active;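 active = inhibition of at least 40%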;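 note: mutant grown at 25 °C; 0% = DMSO wells with yeast and 100% = wells holding no yeast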
NALP3 yeast inh: blocks the NALP3 inflammasome reconstituted in yeast. Yeast reconstituted NLRP3/ASC/caspase-1, beta-gal luminescence, 24 h. AID 2825. 0.39% of 330,000 active. inhibition, % at 10 µM;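 active = inhibition of 50% or more; inactive = inhibition below 50%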;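 note: plate controls were induced DMSO wells for no effect and uninduced yeast grown without galactose for full effect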
NALP1 yeast inh: blocks the NALP1 inflammasome reconstituted in yeast | 0.61% of 280,000 active | inhibition, % at 10 µM | S. cerevisiae NALP1/ASC/caspase-1 growth, X-gal OD620, 72 h; in the data active = inhibition mostly above about 24%, no sharp cut-off; inactive = mostly below about 32%
tim10 confirm: TIM10 yeast growth inhibition, confirmed. shares compounds with TIM10 inh. S. cerevisiae tim10 strain growth, BacTiter-Glo luminescence, 24 h. inhibition, % at 10 µM. 63% of 4,600 active. AID 463215;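 active = inhibition of yeast growth at or above a set limit in either of two replicates at 10 µM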;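 note: this counterscreen used the strain with wild-type TIM10; 0% = yeast with DMSO and 100% = medium wells lacking yeast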
Starred values were filed as active, the others as inactive; . = no result shown. An excerpt weighted towards active compounds, which were near 4% of everything screened.

SMILES	tim23-1 inh	TIM10 inh	tim10-1 inh	NALP3 yeast inh	NALP1 yeast inh	tim10 confirm
CC(=O)Nc1ccc2nc(-c3ccc(Br)o3)[nH]c2c1	0	5	-26	7	22	.
CCCCOC(=O)n1c(=S)oc2cc(Cl)ccc21	-155	74*	-54	17	3	-39
Cc1ccc(NC(=O)c2ccc3c(c2)OCO3)cc1Cl	48	42*	-27	39	17	34*
Cc1ccc(C(=O)NCC(=O)N2CCCC(C(F)(F)F)C2)s1 (centres undefined)	-4	-2	5	2	.	.
O=C(C1=C(O)C(=O)N(Cc2cccnc2)C1c1ccccn1)c1cccs1 (centres undefined)	11	0	-1	18	10	.
O=C(CCN1C(=O)c2ccccc2C1=O)NC(=S)Nc1cccc(Cl)c1	1	41*	8	26	-2	25
Cc1cccc(NNC(N)=S)c1	17	14	15	3	-4	.
COc1cc(/C=N/NC(=S)NC2CC3C=CC2C3)cc(OC)c1OC (centres undefined)	41	49*	11	20	7	31*
O=[N+]([O-])c1ccc(N2N=C(c3ccccc3)CC2c2ccccc2O)cc1 (centres undefined)	9	42*	13	20	14	60*
O=C(N/N=C\C=C\c1ccco1)c1cc(-c2ccc3ccccc3c2)n[nH]1	8	52*	16	5	0	40*
Cc1nc2ccc(NC(=O)c3ccccc3)cc2s1	30	44*	-5	41	7	7
Cc1nc(NC(=S)NC(=O)c2cccs2)ccc1Br	12	11	2	14	31	.
Cc1cccc2nc(CSc3nc4ccccc4o3)cn12	37	17	29	38	25	.
CC(C)(C)c1cc(NCc2ccccn2)n2ncc(-c3ccccc3)c2n1	43	52*	28	28	0	42*
CC(C)COc1cc(=O)[nH]c(SCC(C)C)n1	9	45*	36	-40	-4	39*
Cc1cccc2nc(-c3ccccc3)nc(N3CCC(O)(c4ccc(Cl)cc4)CC3)c12	36	43*	36	27	37	55*
O=C(COC(=O)c1cccc(S(=O)(=O)N2CCCC2)c1)NCc1ccccc1	10	-15	15	1	10	.
N#CC1(NC(=O)CSc2nnc(-c3ccccc3F)n2N)CCCCC1	-1	0	-16	14	.	.
CC(=O)Cc1nsc(NC(=O)c2ccccc2Cl)n1	38	51*	23	11	8	-10
CC1(C)C([N+](=O)[O-])C(c2ccc(F)cc2)NC(c2ccc(F)cc2)C1[N+](=O)[O-] (centres undefined)	36	23	37	-2	13	.
Cc1ccc(NC(=O)C(C)SCC(=O)Nc2ccc(F)cc2)cc1S(=O)(=O)N1CCOCC1 (centres undefined)	3	-7	8	7	.	.
COC(=O)c1cc(S(=O)(=O)Nc2cccc(C)c2C)cn1C	2	84*	2	-5	18	3
COc1ccccc1-n1cc(C(=O)N2CCCC(CO)(Cc3ccccc3C)C2)cn1 (centres undefined)	26	12	27	6	7	.
CS(=O)(=O)n1nc(-c2ccc(Cl)cc2)nc1N	17	3	15	9	16	.
CC(C)N1CCc2c(sc(NC(=O)c3nc4ccccc4s3)c2C(N)=O)C1	42	44*	-11	47	-22	22
COc1cc(NC(=O)Cc2ccc(S(=O)(=O)N3CCOCC3)s2)c(OC)cc1Cl	24	13	30	-10	.	.
COc1ccc(NC(=O)C(Cc2cc(C)cc(C)c2)C(C)C(=O)O)cc1 (centres undefined)	17	3	8	16	9	.
Cn1c(SCc2ccc(C#N)cc2)nnc1-c1cccc(Cl)c1	47	45*	28	1	4	28
O=c1c2ccccc2c(-c2n[nH]c(=S)o2)nn1Cc1ccccc1	2	14	9	29	8	.
